From PubChem
LmPK inhibitor = blocks Leishmania mexicana pyruvate kinase activity; purified LmPK, Kinase-Glo ATP luminescence, 1 h; Potency, µM (series often up to 57.5 µM), for inactives: at the top dose activity change, negative = inhibition, usual class: inhibitors; actives 0.37% (n = 290,000); AID 1721; also: potency is read from the fitted curve at half-maximal effect; % is scaled to controls: 0 for no effect and ±100 for the full control effect
Target sequence (Q27686 whole entry, looked up): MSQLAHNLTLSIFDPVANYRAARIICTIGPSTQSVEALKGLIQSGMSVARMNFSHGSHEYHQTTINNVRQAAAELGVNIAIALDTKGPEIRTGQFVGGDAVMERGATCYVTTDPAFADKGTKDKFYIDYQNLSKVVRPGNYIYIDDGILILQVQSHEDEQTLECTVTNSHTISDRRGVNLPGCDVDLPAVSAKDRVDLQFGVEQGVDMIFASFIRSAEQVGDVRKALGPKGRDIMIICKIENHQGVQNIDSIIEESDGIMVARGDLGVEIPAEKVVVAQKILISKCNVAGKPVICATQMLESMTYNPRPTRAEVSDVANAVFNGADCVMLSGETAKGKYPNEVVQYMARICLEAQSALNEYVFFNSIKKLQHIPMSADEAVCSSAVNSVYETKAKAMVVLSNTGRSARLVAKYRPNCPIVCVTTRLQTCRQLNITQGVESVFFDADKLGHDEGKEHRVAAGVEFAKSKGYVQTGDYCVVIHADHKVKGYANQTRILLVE
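ATP generated from ADP (0.1 mM) and PEP (0.5 mM) by 0.1 nM LmPK over 1 h at room temperature (pH 7.2 imidazole buffer) was detected by coupled luciferase luminescence. Values were normalized to uninhibited and no-enzyme wells.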
Pf growth 96h = inhibits malaria parasite growth, 96 h | P. falciparum luciferase reporter growth, 96 h | actives 6.9% (n = 320,000) | Potency, µM (highest dose often 28.7 µM), inactives show at the highest dose activity change, negative = inhibition, actives largely listed as inhibitors | AID 504834; also: potency is read from the fitted curve at half-maximal effect; % is scaled to controls: 0 for no effect and ±100 for the full control effect
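P. falciparum expressing integrated firefly luciferase, in erythrocytes at 2% hematocrit, 0.05% parasitemia, incubated with compounds 96 h at 37 C, 5% CO2. Growth inhibition read as loss of luminescence; two-generation exposure targets delayed-death apicoplast inhibitors.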
Pf growth 48h = inhibits P. falciparum growth in the first generation, 48 h. P. falciparum luciferase growth in erythrocytes, 48 h. Potency, µM (doses to about 28.7 µM), without a hit: at the highest dose activity change, negative = inhibition, usual class: inhibitors. actives 5.9% (n = 310,000). AID 504832; also: potency is read from the fitted curve at half-maximal effect; % is scaled to controls: 0 for no effect and ±100 for the full control effect
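Firefly luciferase activity from engineered P. falciparum reports growth; inhibitors lower the luminescent signal. Cultures contained 2% hematocrit erythrocytes at 0.1% final parasitemia.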
Shiga inhibitor = Shiga toxin inhibition | Vero cells, Shiga toxin protein synthesis inhibition reporter | inhibition, % at 38.7 µM | actives 9.2% (n = 290,000); in the data active = inhibition mostly above about 28%, no sharp cut-off; inactive = mostly below about 43%; also: 0% is about no effect
CHX counter = affects cycloheximide protein synthesis inhibition readout, counter-screen. cell reporter, cycloheximide protein synthesis inhibition counterscreen. max response, %. actives 12% (n = 300,000). AID 2314; in the data active = max response mostly above about 13%, no sharp cut-off; inactive = mostly below about 14%; also: read at 38.3 µM for the half of the compounds with a filed dose; 0% is about no effect
Active calls of the source: *; ? = inconclusive; / = no result given; + = active, no number; [ ] = dose if it differs, or a comment. Most compounds without a hit are left out; they make up all but 22% or so of the library. Unless noted, calls follow the shape of the dose curve; as a rule, active = well fitted inhibition curve with a large enough effect; inconclusive = small, poorly fitted or top-dose-only effect, or another doubt; inactive = no such curve, though single readings can be large or run the other way.

SMILES	LmPK inhibitor	Pf growth 96h	Pf growth 48h	Shiga inhibitor	CHX counter
O=C(Nc1nc(-c2nc3ccccc3s2)cs1)C1CC1	-1%	137%	53%	85*	63*
C=CCSc1nc(N)c2c3c(sc2n1)CN(C)CC3	0%	2.1µM*	?	12	21*
COc1cccc(C(=O)Nc2ccc(F)cc2F)c1	-27%	418%	353%	59*	39*
CCc1ccc(CNCc2ccc(F)cc2)cc1	-5%	36%	-2%	-6	1
Oc1ccc2ccccc2c1N=Nc1ccc(F)cc1	-6%	?	-3%	-4	-1
Cc1ccc(Nc2ccc(NCc3ccccc3)nn2)cc1C	-5%	?	?	68*	33*
COc1ccc(-c2nnc(SCc3csc(N)n3)n2C)cc1	-1%	?	?	-17	-4
O=C(CS(=O)(=O)c1ccccc1)Nc1ccc(N2CCOCC2)cc1	3%	31%	20%	-2	-2
CC(C)CCN=CC1=C(O)CC(c2ccccc2)CC1=O (stereo not given)	-13%	17%	-7%	53	29*
CC(=O)c1ccc(NC(=O)c2ccccc2Sc2ncnc3sc(C)c(C)c23)cc1	1%	?	?	+	17*
COc1ccc(N2C(=O)CSC23C(=O)N2c4c(cccc43)C(C)=CC2(C)C)cc1 (stereo not given)	3%	7.4µM*	/	-10	4
COc1ccccc1CCNC(=O)c1nccnc1C(=O)O	1%	17%	2%	-8	-3
CC/C(=N/Nc1ccccc1Cl)c1cnnc(-c2ccccc2)n1	2%	1µM*	2.3µM*	-5	-2
O=C(CSc1nnc2ccccn12)Nc1ccc2c(c1)OCCO2	1%	44%	322%	130*	26*
CN(C)CCCNS(=O)(=O)c1ccc(Cl)s1	-1%	?	0%	-6	-4
CCOC(=O)N/N=C/c1c(C)nn(-c2cccc(C(F)(F)F)c2)c1Cl	2%	1.5µM*	2.1µM*	35	13*
CCCCn1c(N)c(N(CC(C)C)C(=O)c2cccc(-n3cnnn3)c2)c(=O)[nH]c1=O	/	14%	-11%	/	/
COc1cccc(OC)c1C(=O)Nc1ccc2c(c1)OCCO2	1%	15%	21%	25	-3
CCc1ccc(C(=O)COC(=O)c2cccnc2Cl)cc1	-25%	47%	39%	95*	39*
CC(=O)Oc1c(Br)cc(N(C(C)=O)S(=O)(=O)c2ccccc2)c2ccccc12	?	?	3.3µM*	/	2
C=C(C)CSc1nnc(CCCCCNC(=O)OC(C)(C)C)o1	2%	-9%	-18%	29	-3
COc1ccc(N(CC(=O)N2CCc3ccccc3C2)S(C)(=O)=O)cc1OC	-6%	-19%	/	-13	-2
O=C(Nc1ccccc1)N1CCCC(c2nc(-c3ccc(F)cc3)no2)C1 (stereo not given)	1%	?	1%	42	14
CC[C@H](C)[C@H](NC(=O)[C@H](CO)NC(=O)[C@H](CC(N)=O)NC(=O)[C@H](CC(C)C)NC(=O)[C@H](Cc1ccc(O)cc1)NC(=O)[C@H](CCCCN)NC(=O)[C@H](CCCCN)NC(=O)[C@@H](NC(=O)[C@H](C)NC(=O)[C@H](CCSC)NC(=O)[C@H](CCC(N)=O)NC(=O)[C@H](CCCCN)NC(=O)[C@H](CCCNC(=N)N)NC(=O)[C@H](CC(C)C)NC(=O)[C@H](CCCNC(=N)N)NC(=O)[C@@H](NC(=O)[C@H](Cc1ccc(O)cc1)NC(=O)[C@H](CC(N)=O)NC(=O)[C@H](CC(=O)O)NC(=O)[C@@H](NC(=O)[C@H](Cc1ccccc1)NC(=O)[C@@H](NC(=O)[C@H](C)NC(=O)[C@H](CC(=O)O)NC(=O)[C@H](CO)NC(=O)[C@@H](N)Cc1cnc[nH]1)C(C)C)[C@@H](C)O)[C@@H](C)O)C(C)C)C(=O)N[C@@H](CC(C)C)C(=O)N[C@@H](CC(N)=O)C(N)=O	/	/	/	-1	-5
COc1ccc(-c2cc3nc4n(c(=O)c3s2)CCCCC4)cc1	5%	196%	320%	78*	49*
SMILES	LmPK inhibitor	Pf growth 96h	Pf growth 48h	Shiga inhibitor	CHX counter
CC(C)C(=O)N1CCN(c2ccccc2NC(=O)c2ccco2)CC1	0%	30%	4.7µM*	-6	-2
CCCC[n+]1ccn(-c2nc3ccccc3nc2[N-]S(=O)(=O)c2ccc(C)cc2)c1	0%	1%	/	-7	0
CN1/C(=C\C(=O)COc2ccc3c(c2)OCO3)C(C)(C)c2ccccc21	3%	-1%	?	11	11*
COc1ccc(NS(=O)(=O)NC(=O)c2c[nH]c3ccccc23)cc1	-4%	39%	3%	3	-1
N#CCCn1cc(C(=O)CN2C(=O)C(=O)N(C3CCCC3)C2=O)c2ccccc21	/	-21%	?	/	/
Cc1ccnc(NC(=O)c2cccc3ccccc23)c1	-6%	65%	47%	77*	49*
c1ccc(CSc2ccc(-c3ccccn3)nn2)cc1	1%	-15%	297%	110*	52*
Cn1c(SCc2ccc([N+](=O)[O-])cc2)nnc1-c1cccnc1	1%	-11%	-24%[5.75 µM]	-10	-2
Cc1ccc(SCc2cc(=O)c3c(=O)n(-c4ccccc4)[nH]c3[nH]2)cc1	0%	9.3µM*	3%[5.75 µM]	-5	3
COc1nc(NCCO)nc(Nc2ccccc2F)n1	0%	?	125%	83*	34*
COC(=O)c1ccc(CNC(=O)Cn2nnnc2CN(C)C(C)C)cc1	3%	?	1%	-4	1
c1csc(C(c2nnnn2C2CCCCC2)N2CCCC3(CCCCC3)C2)c1 (stereo not given)	-1%	?	2.6µM*	9	-1
COc1cc(C(=O)NCC2(N(C)C)CCCCC2)ccc1OCc1ccccc1	-4%	9.3µM*	?	-4	-5
CC(C)(C)OC(=O)N1CCC(C(=O)N2CCCCCC2)CC1	2%	12µM*	1%	13	-2
C/C(=N\NC(=O)COc1ccccc1F)c1cc2ccccc2o1	-6%	-26%	56%	126*	48*
COc1ccc(-c2nnc3n(CCc4ccccc4)c(=O)c4ccccc4n23)c(OC)c1	-2%	4.7µM*	13µM*	6	0
CCN(CC)CCn1c(NC(=O)c2ccc(C)cc2)nc2ccccc21	4%	6.6µM*	121%	/	44*
CCOC(=O)c1nnsc1NC(C)=O	0%	?	2%	-9	-2
CC(C)C[C@H](NC(=O)[C@H](Cc1c[nH]c2ccccc12)NC(=O)[C@H](CCCCN)NC(=O)CNC(=O)[C@H](CC(C)C)NC(=O)[C@H](CO)NC(=O)[C@@H](N)Cc1cnc[nH]1)C(=O)NCC(=O)N[C@@H](Cc1cnc[nH]1)C(=O)N1CCC[C@H]1C(=O)N[C@@H](CC(=O)O)C(=O)N[C@@H](CCCCN)C(=O)N[C@@H](Cc1ccccc1)C(=O)O	/	/	/	-3	-4
COc1cc(/C=N/NC(=O)CNC(=O)/C=C/c2ccco2)cc(OC)c1OC	-7%	24%	5%	-3	-5
O=C(NC(=S)N(Cc1ccccc1)c1ccccn1)C1CC1	-2%	0%	44%	4	13*
